Sampled rows, rich in hits. Any-hit rate of the full collection: about 21%.
Pf growth 48h: Primary qHTS for delayed death inhibitors of the malarial parasite plastid, 48 hour incubation | P. falciparum luciferase growth in erythrocytes, 48 h | Potency, µM (series often up to 28.7 µM), most hits filed as inhibitors | hit rate 5.9% among 310,000 | AID 504832, 2011
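Here the parasites carry a stable luciferase gene and grow inside erythrocytes in Albumax-based RPMI medium with compound for one erythrocytic cycle. Activity is scored as loss of luminescent signal.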
Pf growth 96h: Primary qHTS for delayed death inhibitors of the malarial parasite plastid, 96 hour incubation | P. falciparum luciferase reporter growth, 96 h | Potency, µM (top dose mostly 28.7 µM), hits mostly inhibitors | hit rate 6.9% among 320,000
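Luminescence readout: decreased luciferase signal marks inhibited growth of reporter-expressing P. falciparum in infected red cells (2% hematocrit, 0.05% parasitemia final), exposed to compound two generations (96 h, 37 C, 5% CO2).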
Shiga inhibitor: A qHTS for Small Molecule Inhibitors of Shiga Toxin; Vero cells, Shiga toxin protein synthesis inhibition reporter; inhibition, % at 38.7 µM; hit rate 9.2% among 290,000; in the data active = inhibition mostly above about 28%, no sharp cut-off; inactive = mostly below about 43%
CHX counter: Cycloheximide Counterscreen for Small Molecule Inhibitors of Shiga Toxin. hit rate 12% among 300,000. cell reporter, cycloheximide protein synthesis inhibition counterscreen. max response, %; in the data active = max response mostly above about 13%, no sharp cut-off; inactive = mostly below about 14%; note: read at 38.3 µM for the half of the compounds with a filed dose
Of the large screens only hits and unclear results are named; the others gave an inactive call. Unless noted, calls come from the whole dose curve; as a rule, active = well fitted inhibition curve with a large enough effect; inconclusive = small, poorly fitted or top-dose-only effect, or another doubt; inactive = no such curve, though single readings can be large or run the other way.

NC(=O)c1cccc2c1C(=O)N(C1CCCCC1)C2	Pf growth 96h 9.28µM
O=C(O)c1[nH]c2ccccc2c1C(c1ccccc1)c1c(C(=O)O)[nH]c2ccccc12	Pf growth 96h inconclusive
CN1CCN(c2cc(-c3ccccc3)nc3cc(-c4ccc(F)cc4)nn23)CC1	none (no result: Pf growth 48h)
CCCCCC(=O)C(=O)c1ccc(O)cc1O	none
CCOC(=O)C1CCCN(C(=O)c2ccc3nc(-c4cccc(OC)c4)oc3c2)C1 (stereo not given)	Pf growth 96h inconclusive, Shiga inhibitor 72, CHX counter 32
COc1cc(C)ccc1N(CCCN1C(=O)c2cccc3cccc(c23)C1=O)C(=O)c1cccs1	Pf growth 48h inconclusive, Pf growth 96h 9.3µM
COc1ccc(CCNC(=O)C2CCCN(S(=O)(=O)c3cnc[nH]3)C2)cc1OC (stereo not given)	Pf growth 96h 13.1µM (no result: Pf growth 48h)
CCOC(=O)c1ccc(NC(=O)CSc2nc(-c3cccs3)cc(C(F)(F)F)c2C#N)cc1	none (no result: Pf growth 48h, Pf growth 96h)
CCOc1ccc(S(=O)(=O)Nc2cc(S(=O)(=O)N(CC)CC)ccc2N2CCCC2)cc1	Pf growth 48h 7.38µM, Pf growth 96h 1.31µM
Nc1cc(=O)[nH]c(SCC(=O)c2ccc(F)cc2)n1	Pf growth 96h inconclusive (no result: Pf growth 48h)
COC(=O)c1ccc(CNC(=O)c2ccc(NS(=O)(=O)c3ccc4[nH]c(=O)[nH]c4c3)cc2)cc1	none (no result: Shiga inhibitor, CHX counter)
CCNC(=O)c1ccc(NS(=O)(=O)c2ccc3[nH]c(=O)[nH]c3c2)cc1	Shiga inhibitor 46, CHX counter 30
O=C(Nc1ccccc1F)c1ccc(OCc2ccccc2)cc1	Shiga inhibitor 86.4, CHX counter 48.7
Clc1cccc(-c2ccc(C=Nc3ccc(N4CCOCC4)cc3)o2)c1	Pf growth 96h 10µM
COc1cc2c(cc1OC)CN(CC(=O)Nc1ccc(Cl)c(S(=O)(=O)N(C)C)c1)CC2	Pf growth 48h 13µM, Pf growth 96h inconclusive
CC(=O)N1CCc2cc(C(=O)CN3CCN(c4ccccc4F)CC3)ccc21	Shiga inhibitor 59.1, CHX counter 21.1 (no result: Pf growth 48h)
COc1cc(CNC(C)c2ccccc2)c(Br)cc1OCC(N)=O (stereo not given)	Pf growth 96h 8.3µM (no result: Pf growth 48h)
Cc1ccc(-c2nnc(NC3CCCC3)s2)cc1	Shiga inhibitor 53, CHX counter 54
CCn1c2ccccc2c2cc(N)ccc21	Pf growth 48h inconclusive, Pf growth 96h 11.7µM
COC(=O)c1ccc(NC(=O)CSc2nc3cccnc3n2C)cc1	Pf growth 48h inconclusive
CC(=O)N1CCc2cc(Br)cc(S(=O)(=O)NCc3ccc(Cl)cc3)c21	none
Fc1ccc(N2CCN(c3nc(-c4ccco4)cc(C(F)(F)F)n3)CC2)cc1	none
COc1ccc(NC(=O)CN(C)CC(=O)NCc2ccc(C)cc2)cc1	none (no result: Shiga inhibitor, CHX counter)
Cc1ccccc1-c1nc(C(=O)NCC2CCCO2)cc2c1[nH]c1ccccc12 (stereo not given)	Pf growth 48h inconclusive, Pf growth 96h 12µM
CCCOc1ccc(Cn2cnc3ccccc32)cc1	Pf growth 48h inconclusive, CHX counter 14
Cc1ccc(C)c(S(=O)(=O)N2CCN(C(=O)/C=C/c3ccco3)CC2)c1	Pf growth 48h inconclusive (no result: Shiga inhibitor, CHX counter)
COc1ccc(-c2cc(C(=O)Nc3ccc(C)cc3)no2)cc1	none
CCOC(=O)c1nc(C)nc(Sc2n[nH]c(-c3ccccc3)n2)c1C	Pf growth 48h 10µM, Pf growth 96h inconclusive
Cc1ccc(NC(=O)CSc2nccn2Cc2ccco2)c(C)c1	Shiga inhibitor 61, CHX counter 52
CC(C)(C)NC(=O)C(c1ccncc1)N(C(=O)Cn1nnc(-c2ccc(F)cc2)n1)c1ccccc1 (stereo not given)	none
Brc1cc(Br)cc(CN2CCSCC2)c1	Pf growth 96h inconclusive
COc1ccc2c(c1)CCc1c(C(=O)Nc3ccc(OC)c(OC)c3)noc1-2	none
Cc1ccc(S(=O)(=O)N(C)C)cc1NC(=O)CCNC(=O)c1ccco1	none
N/C(=N\OC(=O)c1ccccc1F)c1ccc([N+](=O)[O-])cc1	CHX counter 30 (no result: Pf growth 48h)
CC(C)[C@H](NC(=O)c1ccco1)C(=O)N(C)Cc1c(F)cccc1Cl	none
C=CCn1c(SCC(=O)NCCOC)nnc1-c1cc2c(s1)CCC(CC)C2 (stereo not given)	CHX counter 15
COc1cccc(-c2nc3ccc(C(=O)N4CCCC(O)C4)cc3o2)c1 (stereo not given)	Pf growth 96h 10µM, Shiga inhibitor 112, CHX counter 59
C=CCNC(=O)COC(=O)c1c2c(nc3ccccc13)CCC2	Pf growth 48h inconclusive, Pf growth 96h inconclusive
CC(OC(=O)CC1CCCCC1)C(=O)Nc1cccc(C#N)c1 (stereo not given)	Pf growth 48h inconclusive (no result: Shiga inhibitor, CHX counter)
Cc1ccc(NC(=O)CN2C(=O)NC3(CCCC3)C2=O)c(Cl)c1	none
CC(C)C(NC(=O)c1ccc(C(C)(C)C)cc1)C(=O)NCc1ccccn1 (stereo not given)	Pf growth 48h inconclusive (no result: Shiga inhibitor, CHX counter)
N/C(=N\OC(=O)c1cc(Cl)ccc1Cl)c1ccncc1	Pf growth 48h inconclusive, Pf growth 96h inconclusive, Shiga inhibitor 74.2, CHX counter 26.9
N/C(=N\OC(=O)c1ccc(Cl)c(Cl)c1)c1cccc(CSc2ccccn2)c1	Shiga inhibitor 62, CHX counter 29
O=C(Cc1ccccc1)NNC(=O)c1cnccn1	none
CCOC(=O)c1cnc2ccccc2c1Nc1ccc2c(c1)OCCO2	Pf growth 48h 4.1µM, Shiga inhibitor 154, CHX counter 110
COc1ccc(C)cc1NC(=O)C(Sc1nnc(Nc2ccccc2F)s1)c1ccccc1 (stereo not given)	CHX counter 11
CC(=O)c1ccc(NC(=S)NCCc2ccccn2)cc1	Shiga inhibitor 20.8, CHX counter 43.4
COC(=O)n1ccc(C(=O)Nc2ccccc2F)n1	Pf growth 96h inconclusive, CHX counter 27
CN1C(=O)S/C(=C/c2ccc(OCc3cccc(C(=O)O)c3)cc2)C1=O	Shiga inhibitor 37, CHX counter 35
O=C(CN1C(=O)NC2(CCCC2)C1=O)OCCOc1ccc(Cl)cc1Cl	none (no result: Shiga inhibitor, CHX counter)
CC1(C)CC2(CCO1)CNC(=O)O2 (stereo not given)	none
CCOC(=O)CSc1nnc(N)s1	Pf growth 48h inconclusive
CC(C)c1ccc(NC(=O)C2CCN(C(=O)[C@@H]3Cc4ccccc4CN3)CC2)cc1	Shiga inhibitor 45.7, CHX counter 22.9
COc1ccccc1/C=C1\SC(=S)N(CC(=O)Nc2nnc(C)s2)C1=O	none
Cc1nn(C)c(C)c1S(=O)(=O)N1CCC(CO)(CC2CCCCO2)CC1 (stereo not given)	Pf growth 96h inconclusive
COc1cccc(OCc2cc(/C=N/Nc3ccc(C(=O)O)cc3)ccc2OC)c1	Shiga inhibitor 53, CHX counter 41
O=C(O)c1ccccc1C(=O)Nc1cccc([N+](=O)[O-])c1	Pf growth 48h inconclusive
CN(C)S(=O)(=O)c1cccc(-c2nn(-c3ccccc3)cc2/C=C(\C#N)c2nc3ccccc3[nH]2)c1	Pf growth 48h 2.08µM, Pf growth 96h 1.47µM

Bioassay records deposited in PubChem BioAssay by National Center for Advancing Translational Sciences (NCATS).
